Data taken from PubChem BioAssay.
The source made the active and inactive calls.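 The calls were made as follows, unless noted: active = viability loss from added drug above about 55%, and viability with drug at most 40%, in both replicates (limit read from the data, passing the limit was not always enough); inconclusive = both conditions met in only one replicate; inactive = neither replicate meets both conditions.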

Tests used:
[1] = reduced viability of SK-BR-3 breast cancer cells – cell-based, 24 h, human, pilot screen (AID 572;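 active = viability at or below 10% of carrier control in both of two separate runs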;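 also: compound exposure lasted between 18 and 24 h rather than exactly 24 h; 100% = carrier-treated control wells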); conditions: SK-BR-3 viability, CellTiter-Glo luminescence, at 10 µM, stronger effect = lower value
[2] = H69AR cell proliferation blockers – human, duplicate replicates, primary screen (AID 580;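 active = viability at or under a set limit in both replicates, limit being median viability minus 3 SD, cut at about 48% in these data, passing the limit was not always enough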;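 also: 100% = mean luminescence of untreated wells and 0% = no signal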); conditions: H69AR lung tumor cells viability, ATP luminescence, 72 h; at 10 µM; stronger effect = lower value
[3] = MRP1 drug-resistance reversers in H69AR cells – cell-based, doxorubicin co-treatment, pilot screen (AID 601); conditions: CellTiter-Glo, 72 h, at 10 µM; for differential viability (reversal): stronger effect = higher value
[4] = yeast transport mutant growth inhibition pilot in 384-well plates, post-Golgi transport modulator project (AID 636; in the data active = inhibition above about 31%); conditions: absorbance 615 nm, about 18 h, stronger effect = higher value
[5] = growth suppression of yeast trafficking mutant, preliminary HTS, modulators of trafficking downstream of Golgi apparatus project, 1536-format plate, OD 615 nm (AID 637; in the data active = inhibition above about 30%); conditions: yeast transport mutant growth, absorbance 615 nm, 18 h; stronger effect = higher value
[6] = HUVEC growth inhibition – cell-based, human, primary screen (AID 575;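 active = viability at or below 30% in both replicate assays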;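 also: 100% = median of untreated cell wells with 0.1% DMSO on each plate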); conditions: HUVEC proliferation, CellTiter-Glo luminescence, 72 h; at 10 µM; stronger effect = lower value
[7] = H69AR cells + 2 uM doxorubicin, measured here: viability with 2 uM doxorubicin, stronger effect = lower value
[8] = H69AR cells, compound alone cytotoxicity

Row | SMILES | viability [1] | viability [2] | differential viability (reversal) ([3]; H69AR cells + 2 uM doxorubicin) | viability [3, 7] | viability [3, 8] | inhibition [4] | inhibition [5] | viability [6]
1 | COc1ccc(Br)cc1-c1noc(-c2ccccc2)n1 | 99% (inactive) | 78.5% (inactive) | -0.585% (inactive) | 79.1% | 78.5% | -3.87% (inactive) | -4.36% (inactive) | –
2 | COc1cccc(-c2cc(C(=O)Nc3cc(C)n(Cc4ccc(Cl)cc4)n3)no2)c1 | 57.5% (inactive) | – | -6.4% (inactive) | 58.5% | 52.1% | -6.35% (inactive) | -7% (inactive) | –
3 | COC(=O)c1ccccc1NC(=O)c1ccc(-c2ccccc2F)o1 | 89% (inactive) | – | 7.71% (inactive) | 53.2% | 60.9% | -8.36% (inactive) | -2.74% (inactive) | –
4 | O=C1NC(c2ccccc2)(C(F)(F)F)SC2=NCCCN12 (configuration not stated) | – | 97.2% (inactive) | 7.68% (inactive) | 89.6% | 97.2% | 3.82% (inactive) | -6.98% (inactive) | 102% (inactive)
5 | O=C(CN1C(=O)COc2ccccc21)NCCN1CCc2ccccc2C1 | – | 92.9% (inactive) | -3.52% (inactive) | 96.4% | 92.9% | -4.68% (inactive) | -1.59% (inactive) | 79.1% (inactive)
6 | Cc1nnc(SCC(=O)N2CCC(C(N)=O)CC2)s1 | – | 91.2% (inactive) | -8.62% (inactive) | 99.8% | 91.2% | -1.2% (inactive) | -5.24% (inactive) | 93.5% (inactive)
7 | COc1cccc(CN2C(=O)C3(C(C#N)=C(N)OC4=C3C(=O)CCC4)c3ccccc32)c1 (configuration not stated) | 104% (inactive) | – | -2.01% (inactive) | 12.6% | 10.6% | 84.2% (active) | 51.6% (active) | –
8 | CC(=O)C(Sc1ncnc2c1nnn2-c1ccc(F)cc1)C(=O)N(C)C (configuration not stated) | 136% (inactive) | – | -12.3% (inactive) | 61% | 48.7% | -3.12% (inactive) | 4.1% (inactive) | –
9 | CNCCCC12CCC(c3ccccc31)c1ccccc12 | – | 70.1% (inactive) | 6.27% (inactive) | 63.8% | 70.1% | – | – | 77.4% (inactive)
10 | O=S(=O)(c1ccc(Oc2ccc(-c3nnco3)cc2)nc1)N1CCC(Cc2ccccc2)CC1 | 109% (inactive) | – | -8.52% (inactive) | 60.4% | 51.9% | -4.11% (inactive) | -10.3% (inactive) | –
11 | CCCc1cc(=O)[nH]c(/N=C(\N)Nc2ccccc2)n1 | – | 82.4% (inactive) | -13.9% (inactive) | 96.3% | 82.4% | -0.13% (inactive) | 3.49% (inactive) | 80.8% (inactive)
12 | O=C(c1ccco1)N1CCN(CC(=O)N(C2CCCCC2)C2CCS(=O)(=O)C2)CC1 (configuration not stated) | – | 93.5% (inactive) | -4.1% (inactive) | 97.6% | 93.5% | -4.81% (inactive) | -3.17% (inactive) | 94% (inactive)
13 | COc1ccc(Cn2nnnc2C(c2ccncc2)N2CCOCC2)cc1 (configuration not stated) | – | 94.7% (inactive) | 3.26% (inactive) | 91.4% | 94.7% | 0.78% (inactive) | 0.95% (inactive) | 90.4% (inactive)
14 | O=C(NC1CC1)c1cccc(Nc2ccc(-c3ccc4c(c3)OCCO4)nn2)c1 | 76% (inactive) | – | -12% (inactive) | 61.2% | 49.1% | -0.81% (inactive) | -5.82% (inactive) | –
15 | C[C@]12CC[C@@H]3c4ccc(OC(=O)c5ccccc5)cc4CC[C@H]3[C@@H]1CC[C@@H]2O | 78% (inactive) | – | -9.02% (inactive) | 48% | 39% | 2.73% (inactive) | 32% (active) | –
16 | COc1cc2nc(N3CCN(C(=O)c4ccco4)CC3)nc(N)c2cc1OC | 53% (inactive) | – | -13.4% (inactive) | 28.9% | 15.4% | 2.47% (inactive) | -0.17% (inactive) | –
17 | COc1ccc(OC)c(-c2nc3c(C)n[nH]c(=O)c3[nH]2)c1 | – | 69.5% (inactive) | -21.3% (inactive) | 90.7% | 69.5% | -6.13% (inactive) | -0.95% (inactive) | 79.1% (inactive)
18 | Cc1ccccc1NC(=O)c1ccc(NC(=O)c2ccco2)cc1 | – | 80.7% (inactive) | 1.25% (inactive) | 79.4% | 80.7% | -6.84% (inactive) | -4.6% (inactive) | 102% (inactive)
19 | Cc1ccc(N2CCN(C(=O)c3ccccc3)CC2)c(C)c1 | – | 91.1% (inactive) | 6.71% (inactive) | 84.4% | 91.1% | -7.33% (inactive) | 5.4% (inactive) | 114% (inactive)
20 | COc1cc2nc(N3CCN(C(=O)C4COc5ccccc5O4)CC3)nc(N)c2cc1OC (configuration not stated) | 59% (inactive) | – | -15.4% (inactive) | 23.7% | 8.23% | -0.65% (inactive) | 6.83% (inactive) | –
21 | COc1ccc(Cl)c(N2CCN(CCCNC(=O)Nc3ccc(C)cc3)CC2)c1 | 98% (inactive) | – | -14.9% (inactive) | 60.3% | 45.4% | -5.34% (inactive) | -2.91% (inactive) | –
22 | CCN(CC)C(=O)CSc1nnc(-c2cc(OC)cc(OC)c2)o1 | – | 93.9% (inactive) | 2.03% (inactive) | 91.9% | 93.9% | -5.87% (inactive) | 2.7% (inactive) | 84.1% (inactive)
